Assay outcomes as filed in PubChem BioAssay.
Shown are actives, neighbours in structure and some others; about 3.9% of the full set was active somewhere.
p53null 32C kill – p53 null cell cytotoxicity, permissive temperature | H1299-neo p53 null cells, ATP luminescence, 24 h, 32C | 0.62% of 55,000 active | Potency, µM (titrated, usually from 46.1 µM), actives largely listed as cytotoxic; further: nearly all actives have a fitted effect of over 55% in size
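ATP-content luminescence in p53-null H1299-neo cells after 24 h compound exposure (up to 46 uM) at 32C permissive temperature; 0% and 100% killing set by DMSO and 100 uM tamoxifen; Hill-equation AC50.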
DRV1 agonist – GPR32 (DRV1) agonism, beta-arrestin recruitment; O75388; CHO-K1 GPR32 beta-arrestin PathHunter luminescence, 90 min; zero percent set by DMSO-only wells; activation, % at 76.9 µM; 2.5% of 48,000 active; AID 1346428;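 active means activation of at least 60% and not above a set upper limit, about 1 call in 100 departs from these limits; inconclusive means activation of 40% to 60%, or above that upper limit; inactive means activation under 40%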
Target sequence (O75388 whole entry, looked up): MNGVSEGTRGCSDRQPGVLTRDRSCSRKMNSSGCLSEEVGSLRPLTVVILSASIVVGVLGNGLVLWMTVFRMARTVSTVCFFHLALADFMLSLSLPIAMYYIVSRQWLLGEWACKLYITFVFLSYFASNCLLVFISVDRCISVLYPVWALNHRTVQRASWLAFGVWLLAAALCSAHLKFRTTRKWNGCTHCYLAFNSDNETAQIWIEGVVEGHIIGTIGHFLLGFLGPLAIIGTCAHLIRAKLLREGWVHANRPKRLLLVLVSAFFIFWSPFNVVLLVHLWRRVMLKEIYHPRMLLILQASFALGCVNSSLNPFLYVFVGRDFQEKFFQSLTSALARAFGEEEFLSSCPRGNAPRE
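Luminescent readout of beta-Gal complementation quantifies ligand-induced beta-arrestin association with GPR32 in CHO-K1 cells; 90 min compound incubation at 37 °C, detection 1 h at room temperature.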
HTT promoter inh – HTT promoter inhibition | HEK293 HTT promoter firefly luciferase reporter, 24 h | Potency, µM (doses to about 57.5 µM), most hits filed as inhibitors | 0.93% of 48,000 active; further: nearly all actives have a fitted effect of over 50% in size
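Firefly luciferase signal from promoter-reporter HEK293 cells was scaled between vehicle (0%) and zero RLU (-100%). Compounds were tested at final concentrations of up to 57.5 uM over 24 h at 37 degrees C. PTC124 at 50 uM final served as control inhibitor.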
p53null 39C kill – selectivity test: cytotoxicity in p53 null cells, nonpermissive temperature. H1299 p53-null (neo) cells, 39C, ATPlite viability, 24 h. Potency, µM (doses to about 46.1 µM), most hits filed as cytotoxic. 0.97% of 55,000 active. AID 904; further: nearly all actives have a fitted effect of over 50% in size
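Following overnight plating at 37C (600 cells/well), H1299-neo or H1299-p53A138V cells are dosed up to 46 uM. Incubation lasts 24 hr at 39C before ATP detection.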
HTT-AS promoter – activators of huntingtin-antisense promoter activity. HEK293 HTT-AS promoter firefly luciferase reporter, 24 h; response scale: percent change from vehicle, -100% = no light. Potency, µM (titrated, usually from 57.5 µM), hits mostly activators. 0.24% of 48,000 active. AID 1508624; further: nearly all actives have a fitted effect of over 55% in size
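HEK293 cells carrying firefly luciferase reporters were seeded at 2,500 per well in Opti-MEM and cultured for 24 h. They were then treated with compounds at up to 57.5 uM final for 24 h at 37 degrees C before Dual-Glo luminescence readout.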
Hits are given with their value; - = inactive; ? = inconclusive; . = no result given; [ ] = another dose, or the depositor's remark. Unless noted, the call rests on the fitted dose curve; in most records, active means well fitted curve in the direction sought with a large enough effect; inconclusive means small, poorly fitted or top-dose-only effect, or another doubt; inactive means no such curve, though single readings can be large; an effect the other way counts as inactive or inconclusive.

SMILES	p53null 32C kill	DRV1 agonist	HTT promoter inh	p53null 39C kill	HTT-AS promoter
COc1ccccc1NC(=O)CSc1nnc(-c2ccccc2C)o1	?	?	-	4µM	?
O=C(c1ccc(Br)cc1)N1CCC(c2nc3ccccc3s2)CC1	-	-	-	-	-
Cc1cccc(-c2nnc(SCC(=O)Nc3ccc(C)c(C)c3)o2)c1	-	-	-	-	-
CCOc1ccc(NC(=O)NCCN2CCN(c3cc(Cl)ccc3C)CC2)cc1	-	73	?	-	-
O=C(CSc1nnc(-c2ccccc2Cl)o1)Nc1ccc2c(c1)OCCO2	-	.	.	-	.
COc1ccc(Nc2ncnc3c2nc2n3CCCC2)cc1Cl	-	-	-	-	?
C[n+]1c2cc(N)ccc2cc2ccc(N)cc21 (tested in a mixture with another compound)	.	-	-	.	-
COc1ccc2nc3sc(C(=O)Nc4cc(Cl)c(OC)cc4OC)cc3cc2c1	-	-	-	10µM	-
Cc1cc(NC(=O)N(C)CCc2c(C)nn(C)c2C)ccc1Br	-	64.7	-	-	-
COc1ccc(NS(=O)(=O)c2cc(Br)cc3c2N(C(=O)C2CC2)CC3)cc1OC	-	-	5.62µM	-	-
Cc1ccc(NS(=O)(=O)c2ccc3c(c2)CCCN3C(=O)C2CCC2)cc1Cl	-	-	22.4µM	-	-
CCCc1nn2cc(-c3ccc(C)c(C)c3)nc2s1	7.94µM	-	?	10µM	-
Cc1ccn2c(Nc3ccccc3C)c(-c3ccc(N4CCOCC4)cc3)nc2c1	-	-	-	-	-
CC(C)(Oc1ccc(Cl)cc1)C(=O)OCCCOC(=O)C(C)(C)Oc1ccc(Cl)cc1	.	-	-	.	-
COc1ccc2nc(NC(=O)c3nc(S(=O)(=O)Cc4ccccc4)ncc3Cl)sc2c1	-	-	-	?	-
O=C(Oc1ccccc1Cl)c1cc(-c2ccc3c(c2)OCCO3)on1	20µM	-	-	?	?
CS(=O)(=O)N1CCc2c(-c3cnc(N)nc3)nc(N3CCOCC3)nc21	.	.	-	.	-
Cc1ccn2c(Nc3ccccc3C)c(-c3ccccn3)nc2c1	-	-	?	?	-
Cc1ccccc1-c1nnc(SCC(=O)N(C)c2ccccc2)o1	-	-	-	-	?
COc1cccc(-c2nnc(SCC(=O)N(C)C3CCCCC3)o2)c1	-	72	-	-	-
CCCCN(C)CCCNC(=O)Cn1ncc2c3ccccc3n(Cc3cc(C)ccc3C)c2c1=O	-	-	?	10µM	-
N#Cc1cc(NC(=O)C(=O)O)c(Cl)c(NC(=O)C(=O)O)c1	.	-	-	.	-
COc1ccccc1NC(=O)CSc1nnc(N)s1	-	-	-	-	-
CCOc1ccccc1CNc1ncnc2c1nc1n2CCCC1	-	-	-	-	-
CCNC(=O)Nc1ccc(-c2nc3c(c(N4CCOC[C@H]4C)n2)CCN(C2COC2)C3)cc1	.	.	?	.	-
SMILES	p53null 32C kill	DRV1 agonist	HTT promoter inh	p53null 39C kill	HTT-AS promoter
O=c1cc(COc2ccccc2Cl)nc2scc(-c3ccccc3)n12	-	86	-	-	-
COc1ccc(CNc2ncnc3onc(C)c23)cc1	-	-	?	-	-
CC(C)NC(=O)C1CCN(C(=O)c2cc3sccc3n2Cc2ccc(Cl)cc2)CC1	-	-	8.91µM	-	-
O=C(C=CC=Cc1ccc2c(c1)OCO2)N1CCCCC1	.	.	-	.	?
Cc1ccc2nc(-c3ccccn3)c(Nc3ccccc3C)n2c1	-	-	35.5µM	?	-
CCOc1ccc(CCNc2ncnc3onc(C)c23)cc1OCC	-	64	?	-	-
O=C(c1ccc(F)cc1)N1CCC(c2nc3ccccc3s2)CC1	-	63.6	?	-	-[11.5 µM]
Cc1csc2nc(COC(=O)c3cccc(NC(=O)COc4ccccc4Cl)c3)cc(=O)n12	?	-	?	6.3µM	-
O=C(Nc1ccc(Cl)c(C(F)(F)F)c1)C1CCN(S(=O)(=O)c2cccc3nonc23)CC1	-	79.0	?	?	-
C=C1C(=O)O[C@H]2[C@@H]1CCC(C)=CCC[C@@]1(C)O[C@@H]21	.	.	?	.	-
